# Read-outs that look alike come from different tables or passages of the source.
# What was measured:
# Design in all cases: species or system human, MV4-11 + K-562 + COLO205 + SK-N-BE2 + OVCAR-8
# CDKL5 = settings: read-out: apparent Kd, n = 1
# FLT3 = settings: read-out: apparent Kd, n = 1
# MYLK3 = settings: read-out: apparent Kd, n = 1
# PRKD2 = settings: read-out: apparent Kd, n = 1
# DYRK1A = settings: read-out: apparent Kd, n = 1
# MARK4 = settings: read-out: apparent Kd; compound concentrations:100 nM and 1000 nM (sheet 'Samples'); n = 1
# PRKCD = settings: read-out: apparent Kd, n = 1
# PRKD3 = settings: read-out: apparent Kd, n = 1
# RPS6KA6 = settings: read-out: apparent Kd, n = 1
# CDK7 = settings: read-out: apparent Kd, n = 1
# ERCC2 = settings: read-out: apparent Kd, n = 1
# FER = settings: read-out: apparent Kd, compound concentrations: 100 nM and 1000 nM (sheet 'Samples'), n = 1
# PLK4 = settings: read-out: apparent Kd, compound concentrations: 100 nM and 1000 nM (sheet 'Samples'), n = 1
# PRKCQ = settings: read-out: apparent Kd, compound concentrations: 100 nM and 1000 nM (sheet 'Samples'), n = 1
# PTK2B = settings: read-out: apparent Kd, compound concentrations: 100 nM and 1000 nM (sheet 'Samples'), n = 1
# LATS1 = settings: read-out: apparent Kd, n = 1
# PRKAA1 = settings: read-out: apparent Kd, n = 1
# STK10 = settings: read-out: apparent Kd; compound concentrations: 100 nM and 1000 nM (sheet 'Samples'), CATDS: 6.2859781396148603E-2; n = 1
# PTK2 = settings: read-out: apparent Kd; compound concentrations: 100 nM and 1000 nM (sheet 'Samples'), CATDS: 2.57578339913308E-2; n = 1
# TNK2 = settings: read-out: apparent Kd; compound concentrations: 100 nM and 1000 nM (sheet 'Samples'), CATDS: 3.6301330504794102E-2; n = 1
# [1] = compound concentrations:100 nM and 1000 nM (sheet 'Samples')
compound,measurement,setting,value
NS(=O)(=O)c1ccc(N/C=C2\C(=O)Nc3ccc4ncsc4c32)cc1 [GW297361X],potency estimated from few doses,"CDKL5; compound concentrations: 100 nM and 1000 nM (sheet 'Samples'), CATDS: 5.4362762723509199E-2",448 nM
same,potency estimated from few doses,"FLT3; compound concentrations: 100 nM and 1000 nM (sheet 'Samples'), CATDS: 4.1021562023835299E-2",799 nM
same,potency estimated from few doses,"MYLK3; compound concentrations: 100 nM and 1000 nM (sheet 'Samples'), CATDS: 0.13217199419509801",106 nM
same,potency estimated from few doses,"PRKD2; compound concentrations: 100 nM and 1000 nM (sheet 'Samples'), CATDS: 2.8859084082920799E-2",2200 nM
COc1cc[nH]c1/C=C1\C(=O)Nc2ccc([N+](=O)[O-])c(N3CC[C@@H](O)C3)c21 [RO0504985-000],potency estimated from few doses,"CDKL5; compound concentrations: 100 nM and 1000 nM (sheet 'Samples'), CATDS: 0.118567124910979",46.7 nM
same,potency estimated from few doses,"FLT3; compound concentrations: 100 nM and 1000 nM (sheet 'Samples'), CATDS: 3.5682803402027001E-2",989 nM
Cc1occc1-c1nc(N)c(OC[C@@H](N)Cc2c[nH]c3ccccc23)cc1-c1cc2c(C)n[nH]c2cn1 [GSK1660450B],potency estimated from few doses,DYRK1A; [1],1790 nM
same,potency estimated from few doses,MARK4,1110 nM
same,potency estimated from few doses,PRKCD; [1],8.62 nM
same,potency estimated from few doses,PRKD2; [1],386 nM
same,potency estimated from few doses,PRKD3; [1],170 nM
same,potency estimated from few doses,RPS6KA6; [1],19.1 nM
Cl.Cn1cc(C2=C(c3c4n(c5ccccc35)CCNC4)C(=O)NC2=O)c2ccccc21 [RO0318365-001],potency estimated from few doses,"CDK7; compound concentrations: 100 nM and 1000 nM (sheet 'Samples'), CATDS: 7.1923944144695898E-2",734 nM
same,potency estimated from few doses,"ERCC2; compound concentrations: 100 nM and 1000 nM (sheet 'Samples'), CATDS: 7.4045119432564296E-2",696 nM
same,potency estimated from few doses,FER; CATDS: 6.02044843999179E-2,1060 nM
same,potency estimated from few doses,PLK4; CATDS: 5.91687426181325E-2,1100 nM
same,potency estimated from few doses,"PRKCD; compound concentrations: 100 nM and 1000 nM (sheet 'Samples'), CATDS: 4.8671677826933601E-2",1810 nM
same,potency estimated from few doses,PRKCQ; CATDS: 7.9846572084882106E-2,607 nM
same,potency estimated from few doses,PTK2B; CATDS: 6.7595952047570504E-2,828 nM
COc1cc[nH]c1/C=C1\C(=O)Nc2ccc(F)c(C#C[C@@H](O)[C@@H](N)[C@@H](C)O)c21 [RO0283120-000],potency estimated from few doses,CDK7; [1],445 nM
same,potency estimated from few doses,CDKL5; [1],32.4 nM
same,potency estimated from few doses,ERCC2; [1],785 nM
same,potency estimated from few doses,FLT3; [1],59.3 nM
same,potency estimated from few doses,LATS1; [1],125 nM
same,potency estimated from few doses,MARK4,703 nM
same,potency estimated from few doses,MYLK3; [1],827 nM
same,potency estimated from few doses,PRKAA1; [1],1040 nM
same,potency estimated from few doses,PRKD2; [1],278 nM
same,potency estimated from few doses,PRKD3; [1],236 nM
NS(=O)(=O)c1ccc(NC=C2C(=O)Nc3ccc4ncsc4c32)cc1 [GW589933X],potency estimated from few doses,"CDKL5; compound concentrations: 100 nM and 1000 nM (sheet 'Samples'), CATDS: 7.9596409580243901E-2",52.4 nM
same,potency estimated from few doses,"FLT3; compound concentrations: 100 nM and 1000 nM (sheet 'Samples'), CATDS: 2.3969492803236899E-2",581 nM
same,potency estimated from few doses,"LATS1; compound concentrations: 100 nM and 1000 nM (sheet 'Samples'), CATDS: 1.9733333265128199E-2",1020 nM
same,potency estimated from few doses,"MYLK3; compound concentrations: 100 nM and 1000 nM (sheet 'Samples'), CATDS: 0.127483608454634",23.7 nM
same,potency estimated from few doses,"PRKD2; compound concentrations: 100 nM and 1000 nM (sheet 'Samples'), CATDS: 1.78038958195245E-2",1460 nM
same,potency estimated from few doses,"PRKD3; compound concentrations: 100 nM and 1000 nM (sheet 'Samples'), CATDS: 1.69814633200863E-2",1760 nM
CNc1nccc(-c2ccc3c(N)n[nH]c3c2)n1 [GSK2206003A],potency estimated from few doses,"DYRK1A; compound concentrations: 100 nM and 1000 nM (sheet 'Samples'), CATDS: 5.2030559523690803E-2",1370 nM
same,potency estimated from few doses,"MYLK3; compound concentrations: 100 nM and 1000 nM (sheet 'Samples'), CATDS: 6.3436586084605395E-2",601 nM
same,potency estimated from few doses,STK10,622 nM
Cl.Cl.NCC(NC(=O)c1cc(-c2ccnc3[nH]ccc23)cs1)c1ccccc1.NCC(NC(=O)c1cc(-c2ccnc3[nH]ccc23)cs1)c1ccccc1 (stereo not shown) [GSK1229959A],potency estimated from few doses,"CDK7; compound concentrations: 100 nM and 1000 nM (sheet 'Samples'), CATDS: 2.3944449367716902E-2",349 nM
same,potency estimated from few doses,"CDKL5; compound concentrations: 100 nM and 1000 nM (sheet 'Samples'), CATDS: 5.0422739373742101E-2",33.2 nM
same,potency estimated from few doses,"DYRK1A; compound concentrations: 100 nM and 1000 nM (sheet 'Samples'), CATDS: 1.8409243102770301E-2",1200 nM
same,potency estimated from few doses,"ERCC2; compound concentrations: 100 nM and 1000 nM (sheet 'Samples'), CATDS: 2.07815599628208E-2",649 nM
same,potency estimated from few doses,"MYLK3; compound concentrations: 100 nM and 1000 nM (sheet 'Samples'), CATDS: 2.3428006567825201E-2",382 nM
same,potency estimated from few doses,"PRKCD; compound concentrations: 100 nM and 1000 nM (sheet 'Samples'), CATDS: 2.3457230282112398E-2",380 nM
same,potency estimated from few doses,PRKCQ; CATDS: 1.8945184174552199E-2,1030 nM
same,potency estimated from few doses,PTK2B; CATDS: 1.9759894186564299E-2,828 nM
Cc1cc(NC(=O)c2cccc(NC(=O)/C=C/CN(C)C)c2)ccc1Nc1nccc(-c2cccnc2)n1 [JNK-IN-7],potency estimated from few doses,CDKL5; [1],958 nM
O=C1N=C(NCc2ccccc2Br)S/C1=C\c1ccc2ncccc2c1 [RO4506918-000],potency estimated from few doses,"DYRK1A; compound concentrations: 100 nM and 1000 nM (sheet 'Samples'), CATDS: 8.9156542240232201E-2",912 nM
COc1cc2ncn(-c3cc(OCc4ccccc4S(C)(=O)=O)c(C#N)s3)c2cc1OC [GSK319347A],potency estimated from few doses,"MYLK3; compound concentrations: 100 nM and 1000 nM (sheet 'Samples'), CATDS: 9.2768404511317695E-2",1190 nM
same,potency estimated from few doses,PLK4; CATDS: 8.6919710650877405E-2,1390 nM
Cl.Cn1c(=O)c(Cc2ccccc2F)cc2cnc(NC3CCOCC3)nc21 [RO3305377-001],potency estimated from few doses,"CDK7; compound concentrations: 100 nM and 1000 nM (sheet 'Samples'), CATDS: 3.4029245989281497E-2",380 nM
same,potency estimated from few doses,"ERCC2; compound concentrations: 100 nM and 1000 nM (sheet 'Samples'), CATDS: 3.95504986982557E-2",299 nM
same,potency estimated from few doses,FER; CATDS: 3.5160978159500297E-2,361 nM
same,potency estimated from few doses,PLK4; CATDS: 2.6104796567006299E-2,613 nM
same,potency estimated from few doses,"PRKAA1; compound concentrations: 100 nM and 1000 nM (sheet 'Samples'), CATDS: 2.1062710392343101E-2",980 nM
same,potency estimated from few doses,PTK2B; CATDS: 3.3520584845693903E-2,390 nM
same,potency estimated from few doses,PTK2,630 nM
same,potency estimated from few doses,"RPS6KA6; compound concentrations: 100 nM and 1000 nM (sheet 'Samples'), CATDS: 2.9562664752210699E-2",485 nM
same,potency estimated from few doses,TNK2,342 nM
NS(=O)(=O)c1ccc(N/N=C2\C(=O)Nc3ccc4ncccc4c32)cc1 [GW305178X],potency estimated from few doses,"CDKL5; compound concentrations: 100 nM and 1000 nM (sheet 'Samples'), CATDS: 5.21381649539812E-2",867 nM
CN[C@H](C#Cc1c(F)ccc2c1/C(=C/c1[nH]ccc1OC)C(=O)N2)CO.Cl [RO0283049-001],potency estimated from few doses,"CDKL5; compound concentrations: 100 nM and 1000 nM (sheet 'Samples'), CATDS: 0.200980885548627",17.8 nM
same,potency estimated from few doses,"FLT3; compound concentrations: 100 nM and 1000 nM (sheet 'Samples'), CATDS: 0.132856529197414",31.3 nM
same,potency estimated from few doses,"LATS1; compound concentrations: 100 nM and 1000 nM (sheet 'Samples'), CATDS: 5.43155260129227E-2",134 nM
same,potency estimated from few doses,"MYLK3; compound concentrations: 100 nM and 1000 nM (sheet 'Samples'), CATDS: 2.9648763968158898E-2",504 nM
